According to article PMC4336329 (PLoS ONE, 2015):
The whole screen tested about 310,000 compounds, of which about 14,000 (4.5%) showed an effect of 50% or more. The effect is printed as a negative number. What follows is part of a selection rich in strong results, with near analogues and random picks from the rest.

The compounds below were run against human ether-à-go-go-related gene (hERG) potassium channel (human, UniProt Q12809) (assay: primary screen, population patch clamp on CHO cells stably expressing hERG; higher = less effect of the substance).
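Note: peak tail current of the secondary pulse compared with the same well before compound.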

Sequence of human ether-à-go-go-related gene (hERG) potassium channel (Q12809 whole entry, looked up): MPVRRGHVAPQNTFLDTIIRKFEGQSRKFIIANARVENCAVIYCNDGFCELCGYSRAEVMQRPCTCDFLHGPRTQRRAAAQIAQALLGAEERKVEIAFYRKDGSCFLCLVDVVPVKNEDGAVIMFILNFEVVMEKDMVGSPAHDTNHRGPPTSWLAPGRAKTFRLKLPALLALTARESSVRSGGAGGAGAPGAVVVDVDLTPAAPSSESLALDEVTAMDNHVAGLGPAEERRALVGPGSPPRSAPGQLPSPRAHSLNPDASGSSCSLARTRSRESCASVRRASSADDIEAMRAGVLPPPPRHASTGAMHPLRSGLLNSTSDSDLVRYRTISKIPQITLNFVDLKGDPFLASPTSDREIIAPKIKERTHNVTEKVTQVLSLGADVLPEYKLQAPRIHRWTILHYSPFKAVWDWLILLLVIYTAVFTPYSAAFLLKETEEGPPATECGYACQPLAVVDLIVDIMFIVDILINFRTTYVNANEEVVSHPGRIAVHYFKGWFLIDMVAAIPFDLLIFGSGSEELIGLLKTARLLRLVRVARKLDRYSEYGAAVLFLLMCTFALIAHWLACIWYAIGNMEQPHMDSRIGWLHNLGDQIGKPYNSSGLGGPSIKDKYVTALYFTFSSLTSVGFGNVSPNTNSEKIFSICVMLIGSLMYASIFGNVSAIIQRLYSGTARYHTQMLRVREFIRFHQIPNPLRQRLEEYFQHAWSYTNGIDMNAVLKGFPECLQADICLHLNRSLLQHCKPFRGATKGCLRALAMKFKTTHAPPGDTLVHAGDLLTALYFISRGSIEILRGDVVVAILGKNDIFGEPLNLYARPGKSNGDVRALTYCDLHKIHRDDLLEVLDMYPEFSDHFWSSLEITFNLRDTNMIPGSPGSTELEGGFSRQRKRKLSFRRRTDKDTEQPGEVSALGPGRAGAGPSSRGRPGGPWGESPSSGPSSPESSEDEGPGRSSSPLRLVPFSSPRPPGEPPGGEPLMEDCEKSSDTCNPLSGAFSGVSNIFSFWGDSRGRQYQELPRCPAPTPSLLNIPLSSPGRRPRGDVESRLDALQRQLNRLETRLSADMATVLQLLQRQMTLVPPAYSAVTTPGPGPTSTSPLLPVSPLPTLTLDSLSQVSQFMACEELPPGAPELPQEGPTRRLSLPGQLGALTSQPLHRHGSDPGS

| Compound | hERG current change (%, negative = inhibition) at 10uM [%] |
| --- | --- |
| Cc1ccc2nc3c(c(C(=O)O)c2c1)CCC3 | 2.29 |
| COc1ccc(-c2c[n+](CC(=O)N3c4ccccc4Sc4ccccc43)c3n2CCC3)cc1.[Cl-] | -38.2 |
| COc1ccc(NC(=O)c2ccco2)cc1NC(=O)c1cc2ccccc2o1 | 3.33 |
| Cc1ccc(S(=O)(=O)NCC(=O)N(CC(=O)NCc2ccco2)Cc2ccc(F)cc2)cc1 | 5.19 |
| COc1ccc(NS(=O)(=O)c2ccc(NC(=S)NC(=O)/C=C/c3ccccc3)cc2)nn1 | -3.33 |
| CCOC(=O)C1CCN(C(=O)Cc2ccc(-c3ccccc3)cc2)CC1 | -57.7 |
| COc1cc(CNCCc2c[nH]c3ccccc23)ccc1OCc1ccc(F)cc1.Cl | -48.4 |
| CN1CCC(OC(=O)c2ccc(Cl)cc2Cl)CC1.Cl | -55.9 |
| Cc1ccc(NC(=O)CN(C)C(=O)c2cccc(S(=O)(=O)N3CCc4ccccc43)c2)cc1 | -15.6 |
| CCN(CC)C(=O)C1CCCN(C(=O)Nc2ccc(NC(=O)N3CCCC(C(=O)N(CC)CC)C3)cc2)C1 (stereo not shown) | -11.5 |
| O=C(CN1C(=O)CSC1=O)c1ccccc1 | 1.83 |
| COc1ccccc1CCNC(=O)C1CCC(=O)N(C2CCCCCC2)C1 (stereo not shown) | -7.62 |
| O=C(NCCCN1CCOCC1)c1ccccc1N1C(=O)[C@@H]2Cc3c([nH]c4ccccc34)C(c3cccc(Cl)c3)N2C1=O (stereo partly shown) | -72.3 |
| CCCCCCCCCCCCCCCC[n+]1cccc(C(=O)N(CC)CC)c1.[Br-] | -69.7 |
| COc1ccc(-c2cn(CCC(=O)NCc3ccc(C)cc3)c(-c3ccncc3)n2)cc1 | -21.3 |
| COc1ccc(N2CCc3c(C)nc4c(OC)cccc4c32)cc1 | -73.5 |
| O=C(O)CCCCCNC(=O)CSc1nnc(-c2ccco2)n1-c1ccccc1 | 11.9 |
| CCOC(=O)c1nn(-c2ccc([N+](=O)[O-])cc2)cc1O | 2.65 |
| COC(=O)C1C2CCC(C2)C1C(=O)OCC(=O)c1ccc(C)cc1 (stereo not shown) | -19.5 |
| O=C(Nc1ccc(S(=O)(=O)N2CCCCC2)cc1)c1ccccc1Cl | -73.1 |
| Cc1ccc(NC(=O)C(C)Sc2nnc(C3CC3)n2C2CC2)cc1S(=O)(=O)N1CCOCC1 (stereo not shown) | -51 |
| O=C(Nc1ccccc1O)c1cccc(S(=O)(=O)N2CCOCC2)c1 | 17.7 |

| Compound | hERG current change (%, negative = inhibition) at 10uM [%] |
| --- | --- |
| CCN1CCN(c2ccc(N3CCN(C(=O)c4ccc(Br)o4)CC3)nn2)CC1 | -71.5 |
| CON(C)S(=O)(=O)c1cccc(C(=O)NC2CCSc3ccccc32)c1 (stereo not shown) | -9.64 |
| COc1cccc(C(=O)Nc2cc(NC(=O)c3ccco3)ccc2OC)c1 | -5.19 |
| CN(C)CCCNC(=O)c1cc2sc3ccccc3c2s1.Cl | -64.7 |
| S=C(Nc1ccccc1)Nc1ccc(OCc2ccccc2)cc1 | -0.702 |
| CCCC1CCC(c2nc(-c3cccnc3)no2)CC1 (stereo not shown) | 2.03 |
| COc1ccc(NC(=O)CCCc2ccc(OC)c(C)c2)cc1 | 3.93 |
| CCOc1ccc(N2C(=O)CC(N3CCC(O)(c4ccc(Br)cc4)CC3)C2=O)cc1 (stereo not shown) | -49.1 |
| O=C1CCCc2c1cc(C(=O)Nc1ccc(Cl)cn1)c(=O)n2-c1ccccc1 | -60.1 |
| COc1cc(/C=C/C(=O)OCC(=O)Nc2ccc(C)cc2[N+](=O)[O-])ccc1O | -20.5 |
| COc1ccc(N2CC(C(=O)Nc3ccc(S(=O)(=O)N4CCOCC4)cc3)CC2=O)cc1 (stereo not shown) | 13.4 |
| Cc1ccc(Cl)cc1N1CCN(C(=O)C2CCN(S(=O)(=O)c3cccnc3)CC2)CC1 | -46 |
| COc1c(S(=O)(=O)NCCN2CCOCC2)ccc(Cl)c1Cl | -16.3 |
| Cc1ccc(NCc2nnc(SCC(=O)N3CCCCC3)n2CC2CCCO2)c(C)c1 (stereo not shown) | -5.62 |
| COc1ccc(N(C)S(=O)(=O)c2cccc(C(=O)NC3CCCCC3C)c2)cc1 (stereo not shown) | -6.33 |
| C=CCN(c1ccccc1)S(=O)(=O)c1cccc(C(=O)Nc2ncccc2O)c1 | 8.35 |
| O=C(CNC(=S)N(Cc1ccccc1)Cc1ccccc1F)NCCc1ccccc1 | 3.73 |
| CC(=O)Nc1cccc(C(=O)OC(C)C(=O)NC(=O)NC2CCCCC2)c1 (stereo not shown) | 3.89 |
| CCOC(=O)N1CCN(C(=O)c2ccc(Cn3c(=S)[nH]c4ccc(Br)cc4c3=O)cc2)CC1 | 13.3 |
| CC(=O)c1ccc(N2CCN(C(=O)COc3ccc4c(c3)CCC4)CC2)cc1 | -34 |
| CCn1nc(NC(=O)c2ccco2)c2cc3ccccc3nc21 | -0.887 |
| Cc1ccc(NS(=O)(=O)c2ccc3c(c2)n(C)c(=O)n3C)cc1C | 14.2 |

| Compound | hERG current change (%, negative = inhibition) at 10uM [%] |
| --- | --- |
| CSc1ccc(C(=O)C2CCCN(Cc3cccc4nccnc34)C2)cc1 (stereo not shown) | -82.8 |
| COc1cc(OC)cc(-c2cc3nc(C)c(CCC(=O)O)c(C)n3n2)c1 | 26 |
| COC(CN1CCc2c(C)nc3c(C#N)cnn3c21)OC | 5.84 |
| O=C(c1ccc(Sc2ccc(F)cc2)c([N+](=O)[O-])c1)N1CCOCC1 | -18.5 |
| O=C(c1cccc(Cl)c1)N1CCN(Cc2ccccc2)CC1 | -8.35 |
| COC(=O)C1=C(C)N(Cc2cccnc2)C(=O)C1 | -0.706 |
| O=S(=O)(Nc1cc(C(F)(F)F)ccc1N1CCOCC1)c1ccccc1 | 4.09 |
| Cc1ccc(OCCOc2cccc3ccc(C)nc23)c([N+](=O)[O-])c1.O=C(O)C(=O)O | -10.7 |
| CCC1CCCCN1C(=O)c1cccc(S(=O)(=O)Nc2cc(C(F)(F)F)ccc2Cl)c1 (stereo not shown) | 2.59 |
| CCN(CC)S(=O)(=O)c1ccc(N2CCOCC2)c(NCC(=O)Nc2ccc(F)cc2)c1 | 12.3 |
| CCc1cc2ccc(C)cc2nc1SCC(=O)N1CCN(C(=O)c2ccco2)CC1 | -56 |
| COC(=O)c1ccc(CSc2ccc3nnc(-c4ccc(OC)c(OC)c4)n3n2)o1 | -15.1 |
| CCCCN1C(=O)C(=O)N(CC(=O)N2CCN(c3ccccc3)CC2)C1=O | 3.67 |
| Cc1cc(Br)ccc1NC(=O)c1ccc(-n2cncn2)c([N+](=O)[O-])c1 | 12.3 |
| Cc1ccc(S(=O)(=O)NCC(=O)OCc2cc(=O)oc3c(C)c(C)ccc23)cc1C | -16.7 |
| C/C(=N\NC(=O)c1ccc(Cl)c(Cl)c1)c1cccc(NC(=O)C(C)C)c1 | 1.91 |
| CC1N(C)c2cc(NC(=O)c3ccco3)ccc2C1(C)C (stereo not shown) | -13.9 |
| CCS(=O)(=O)Nc1ccc(C2=NN(C(=O)c3ccco3)C(c3ccc(C)cc3)C2)cc1 (stereo not shown) | -21 |
| CCOc1cccc2cc(C(=O)N3CCOCC3)c(=O)oc12 | 14.6 |
| Fc1ccc2c(-c3cccc(C(F)(F)F)c3)c(-c3ccccc3)ncc2c1 | 14.1 |
| COC(=O)Cc1ccc(NC(=S)N2CCCC(CO)C2)cc1 (stereo not shown) | -63.2 |
| CCOc1cccc(C(=O)Nc2ccc3oc(-c4cccnc4)nc3c2)c1 | -9.4 |

| Compound | hERG current change (%, negative = inhibition) at 10uM [%] |
| --- | --- |
| CCn1c(C)nc2c(=O)oc3ccccc3c21 | -9.57 |
| COc1ccc(-c2c[n+]3c(n2-c2ccccc2)CCCCC3)cc1.[Br-] | -18.6 |
| CCOC(=O)C1(Cc2cccc(F)c2)CCN(Cc2cn(CC)nc2C)CC1 | -38 |
| COc1ccc(C(C(=O)NCCC(C)C)N(CCO)C(=O)c2snc(C(N)=O)c2N)cc1 (stereo not shown) | -1.26 |
| Cl.O=C(CN1CCN(C(=O)c2cccc(F)c2)CC1)NC1CCCCC1 | 2.39 |
| COc1ccc(OC(C)C(=O)Nc2ccccc2F)cc1 (stereo not shown) | 13.1 |
| CCOC(=O)N1CCN(CC(O)COC(CC)c2ccccc2)CC1.Cl (stereo not shown) | -19.6 |
| Cc1ccc(S(=O)(=O)N2CCN(CC(=O)Nc3ccc([N+](=O)[O-])cc3)CC2)cc1C | -76.9 |
| CC(=O)c1ccc(OCCNS(=O)(=O)c2ccc(-n3cnnn3)c(C)c2)cc1 | -2.88 |
| Cc1csc(N2CCCC2c2nc3cc(Cl)c(N4CCCCC4)cc3n2CCOCCO)n1 (stereo not shown) | -47.3 |
| CCOc1ccccc1CN1CCN(CC2=Cc3cc(OC)ccc3OC2)CC1CCO (stereo not shown) | -83.3 |
| Cn1nc(C(=O)OCC(=O)NCCc2ccccc2)c2ccccc2c1=O | 2.9 |
| O=C(NCCS(=O)(=O)N1CCN(c2cccc(Cl)c2)CC1)C1CCCC1 | -79 |
| Cc1ccc(S(=O)(=O)Nc2ccc(C(=O)NCc3ccccn3)cc2)cc1 | -7.17 |
| Cc1cccc(N2CCN(C(=O)CNC(=O)c3ccccc3)CC2)c1C | -30.6 |
| Cc1c(C)c(C)c(S(=O)(=O)NCCc2ccccn2)c(C)c1C | -7.95 |
| Nc1nc(COC(=O)C2CCN(C(=O)c3ccc(Cl)cc3)CC2)nc(Nc2ccccc2)n1 | -67.8 |
| CCCn1c(N2CCN(C(=O)N3CCCCC3)CC2)nc2ccccc21.Cl | -20.4 |
| CCOC(=O)C1CCN(C(=O)CN(c2cc(OC)ccc2OC)S(=O)(=O)c2ccccc2)CC1 | -2.73 |
